PubChem BioAssay (NCI)
About 79,000 compounds went through this panel and 15% of them were active in at least one assay; those are over-represented in the sample as a whole. Activity calls are given as the source filed them. Cut-off read from the data, not from the text of the source: active = growth inhibition above about 70%; inactive = the rest.

Experiment: NCI Yeast Anticancer Drug Screen. Data for the cln2 rad14 strain (AID 165);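 note: 0% = growth equal to vehicle treated cultures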
Details: S. cerevisiae cln2 rad14 strain, at 50.0 µM, hits give high values
Outline: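 Growth inhibition, relative to vehicle-treated controls, is the read-out. The test organism is a yeast strain with defined genetic alterations, cln2 rad14.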

| Compound | growth inhibition |
| --- | --- |
| CC(=O)Sc1ccc(Br)cc1 | -2.05% (inactive) |
| CC(C)OCc1cccc2ccnc(COC(C)C)c12 | 20.6% (inactive) |
| Nc1ccc2c(c1)C(=O)c1ccccc1-2 | 11.6% (inactive) |
| O=C1Nc2ccc([N+](=O)[O-])c3c([N+](=O)[O-])ccc1c23 | 69.8% (inactive) |
| Cc1ccc(NC(=O)Oc2ccc(C(C)(C)C)cc2Br)cc1NC(=O)Oc1ccc(C(C)(C)C)cc1Br | 19.9% (inactive) |
| O=C1C(Cl)=C(Nc2ccc(S(=O)(=O)O)cc2)C(=O)c2ccccc21 | 99.3% (active) |
| N/C(=N\OC(=O)Nc1ccccc1)c1ccccc1 | 32.2% (inactive) |
| O=C1c2ccccc2C(=O)c2cc(N3C(=O)C=CC3=O)ccc21 | 91.7% (active) |
| CCCCN=C(c1ccc(O)cc1)c1ccc(OC)cc1O | 26.6% (inactive) |
| Cc1ccc(S(=O)(=O)c2cc(O)c(O)c3ccc(Br)cc23)cc1 | 95.4% (active) |
| CC(C)(C)NC(=S)N/N=C/c1cc(Cl)cc(Cl)c1O | 82.7% (active) |
| Oc1ccc2c(c1)OCC1c3ccccc3OC21 (stereo not drawn) | 50.1% (inactive) |
| OCCSC(=S)Nc1ccc(Cl)c(Cl)c1 | 99.5% (active) |
| CCCC[N-]CC(O)C[NH-].O=C(O)CC(=O)O.[Pt+2] (stereo not drawn) | 80% (active) |
| N=C(N)c1cccc(-c2ccc(-c3ccccc3)o2)c1 | 93.8% (active) |
| C#CC(CC(C)C)(CC(C)C)OC(=O)Nc1ccccc1 | 97.7% (active) |
| CCCCOc1ccc(-c2c(COC(=O)NC)c(COC(=O)NC)c(C)n2C)cc1 | 89% (active) |
| O=C(Nc1cccc2ccccc12)OCCCCCCl | 95.5% (active) |
